Data taken from PubChem BioAssay (NCI).
Compounds without any hit were thinned out: in the full panel of roughly 83,000, 20% have a hit.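 The endpoint reported here, percent growth, reads 100 for growth as untreated, 0 for no net growth and -100 for all cells dead.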 Unmarked numbers belong to inactive results. Calls of active or inactive are those of the source. How the source made its calls: active means growth percent below 10; inactive means the rest.

test system: HL-60(TB) leukemia; experiment: NCI-60 one-dose screen, 48 h (100 = growth as untreated, 0 = no growth, -100 = all killed); details: 10 µM unless noted

Compound | growth
C=CCn1c(C)nc2cc(Nc3nc(N4CCCC4)nc4ccccc34)ccc21 | 88.5%
CCN1C(=O)N(CC)C2C1N=C(SCc1ccc(Cl)cc1)N2/N=C/C=C/c1ccccc1OC (stereo not given) | 37.9%
COc1ccccc1NS(=O)(=O)c1cccc(C(=O)Nc2ccc(Br)cc2)c1 | 29.4%
C[C@]1(O)CC(=O)[C@]2(O)C3=C(C=C[C@]2(O)C1)C(=O)c1c(O)cccc1C3=O | -43.8% (active)
O=Cc1ccc(-c2cn3ccnc3c(-c3ccc4ncn(Cc5ccccc5)c4c3)n2)cc1 | 83.5%
COc1cc(OC)cc(C(=O)C[n+]2cccc3cc[nH]c32)c1 | 99%
CC1(O)CCCCCC1 | 92.7%
CC(C)C[C@H](C(=O)O)N(C)C(=O)[C@@H]1CCCN1C(=O)[C@H](C)OC(=O)[C@H](CCC(N)=O)NC(=O)[C@@H]1CCC(=O)N1 | 85.8%
CCn1cc(CNc2ccc(C(=O)Nc3cc4cc(OC)c(OC)cc4c(C)n3)cc2)cn1 | 32.8%
CCS(=O)(=O)OCCCl | 86.7%
CCOC(=O)c1ccc(Nc2ncnc3c2cnn3-c2cccc(F)c2)cc1 | 109%
CCCC(CCC)Oc1ccc(CCCC2=C(O)c3ccccc3C(=O)C2=O)cc1 | 37.5%
Cn1cc(-c2csc(-c3c[nH]c4ccc(F)cc34)n2)c2cccnc21 | 24.5%
O=C(Nc1cccc(Br)c1)Oc1ccc(Cl)c2cccnc12 | 3.1% [100 µM] (active)
CO[C@H]1/C=C/O[C@@]2(C)Oc3c(C)c(O)c4c(c3C2=O)C(=O)C(/C=N/N(c2ccccc2)c2ccccc2)=C(NC(=O)/C(C)=C\C=C\[C@H](C)[C@H](O)[C@@H](C)[C@@H](O)[C@@H](C)[C@H](OC(C)=O)[C@@H]1C)C4=O | -12.5% (active)
